Screens from PubChem BioAssay.
Pf Dd2 inh: blocks growth of Plasmodium falciparum Dd2 parasites; P. falciparum Dd2 growth, SYBR Green, 72 h; stronger effect = lower value; activity change, % at 10 µM; actives 2.3% (n = 94,000); in the data active = activity change below about -80%
Tcruzi prolif: T. cruzi proliferation inhibition; T. cruzi beta-gal in NIH3T3, GalScreen luminescence, 90 h; inhibition, % at 8.34 µM; actives 5.9% (n = 77,000);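 active = mean inhibition above about 93%, with at least 55% of replicates each passing it, limit read from the data, passing the limit was not always enough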
C diff growth: inhibitors of Clostridium difficile growth | growth activity, negative = inhibition, % at 16 µg/mL (by protocol) | actives 0.25% (n = 86,000) | Clostridium difficile clinical isolate growth, OD600, 24 h; stronger effect = lower value | AID 1259249;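 active = mean growth activity at or below -80% and every replicate also at or below -80%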;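 note: 0% = DMSO wells and -100% = levofloxacin 16 µg/mL wells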
Active calls of the source: *; u = inconclusive; x = not tested or not shown; ! = repeats disagree. In the library only some 6.7% were active in any assay of this set; here they are far more common.

SMILES	Pf Dd2 inh	Tcruzi prolif	C diff growth
C[C@H]1CCCCO[C@@H](CN(C)C(=O)C2CCCCC2)[C@@H](C)CN([C@@H](C)CO)C(=O)c2cc(NC(=O)c3ccncc3)ccc2O1	-81*	18	-3
Cc1noc(C)c1S(=O)(=O)N(C)C[C@H]1OCCCC[C@@H](C)Oc2ccc(NC(=O)Nc3ccc4c(c3)OCO4)cc2C(=O)N([C@@H](C)CO)C[C@@H]1C	-86*	82	-7
COc1ccc(NC(=O)N(C)C[C@@H]2Oc3c(NS(=O)(=O)c4ccccc4)cccc3C(=O)N([C@H](C)CO)C[C@H]2C)cc1	17	-7	x
C[C@@H]1CCCCO[C@H](CN(C)CC2CC2)[C@@H](C)CN([C@@H](C)CO)C(=O)c2cc(NS(=O)(=O)c3ccc(F)cc3)ccc2O1	-47	59	0
COc1ccc(S(=O)(=O)N(C)C[C@@H]2OCCCC[C@H](C)Oc3ccc(NC(=O)Nc4ccc(F)cc4)cc3C(=O)N([C@@H](C)CO)C[C@H]2C)cc1	-67	64	4
C[C@@H]1CN([C@@H](C)CO)C(=O)c2cc(-c3ccncc3)cnc2O[C@H]1CN(C)C(=O)Cc1cccnc1	33	104*	6
C[C@H]1CN([C@@H](C)CO)S(=O)(=O)c2ccc(C#Cc3ccncc3)cc2O[C@@H]1CN(C)S(=O)(=O)c1ccccc1	-93*	23	4
COC(=O)C[C@H]1CC[C@H]2[C@@H](COc3ccc(NS(C)(=O)=O)cc3C(=O)N2C)O1	27	x	-3
C[C@@H]1CN([C@@H](C)CO)C(=O)c2cc(-c3cccc(C#N)c3)cnc2O[C@@H]1CN(C)Cc1ccc(F)cc1	-1	35	4
C[C@H]1CN([C@@H](C)CO)C(=O)c2cc(C3=CCCC3)cnc2O[C@H]1CN(C)C(=O)NC1CCCC1	34	29	-2
C[C@@H]1CN([C@H](C)CO)C(=O)c2cc(NS(=O)(=O)c3cn(C)cn3)ccc2O[C@@H](C)CCCCO[C@@H]1CN(C)S(C)(=O)=O	68	9	-3
Cc1ccc(S(=O)(=O)N[C@H]2C=C[C@H](CC(=O)N3CCN(c4ccccc4)CC3)O[C@@H]2CO)cc1	-3	31	-1
C[C@@H]1CN([C@H](C)CO)C(=O)c2cc(NS(C)(=O)=O)ccc2O[C@@H](C)CCCCO[C@@H]1CN(C)Cc1ccccc1	-41	-29	3
COc1cccc(-c2ccc3c(c2)[C@H]2[C@H](CCN2Cc2ccccc2OC)[C@H](CO)N3)c1	-76	5	-91*
COc1ccc(NC(=O)Nc2ccc3c(c2)[C@H]2C[C@H](CC(=O)N4CCc5ccccc5C4)O[C@@H](CO)[C@H]2O3)cc1	-17	-19	0
CC(C)NC(=O)Nc1cccc2c1O[C@H](CN(C)C(=O)Nc1ccc(C(F)(F)F)cc1)[C@H](C)CN([C@@H](C)CO)C2=O	-85*	4	-21
N#C[C@@H]1[C@@H](c2ccc(C#Cc3ccccc3F)cc2)[C@H](CO)N1C(=O)C1CCOCC1	-22	69	0
CC(C)CC#Cc1ccc2c(c1)O[C@H](CN(C)CC1CCOCC1)[C@@H](C)CN([C@@H](C)CO)S2(=O)=O	-70	106	16
COc1ccc2c3c([nH]c2c1)[C@H](CO)N(S(=O)(=O)c1ccc(C)cc1)CC31CCN(C(=O)Cc2cccnc2)CC1	-86*	x	13
O=C(Nc1ccccc1F)N1CCCCN2[C@H](CO)[C@@H](c3ccc(C#Cc4cccnc4)cc3)[C@H]2C1	-52	14	4
CO[C@@H]1CN(C)C(=O)c2cc(NC(=O)C3CC3)ccc2OC[C@H](C)N(C(=O)C2CCCCC2)C[C@@H]1C	-34	20	x
C[C@@H]1CN([C@H](C)CO)C(=O)c2cc(NC(=O)Nc3cccc4ccccc34)ccc2O[C@@H](C)CCCCO[C@H]1CN(C)Cc1ccc2c(c1)OCO2	-87*	76	x
CCNC(=O)Nc1ccc2c(c1)C(=O)N(C)[C@@H]1CC[C@H](CC(=O)NCC3CC3)O[C@H]1CO2	9	4	-1
Cc1ccc(S(=O)(=O)N(C)C[C@H]2OCCCC[C@@H](C)Oc3ccc(NC(=O)c4ccccc4)cc3C(=O)N([C@@H](C)CO)C[C@@H]2C)cc1	u	46	x
CC(C)NC(=O)Nc1ccc2c(c1)C(=O)N([C@H](C)CO)C[C@H](C)[C@H](CN(C)S(=O)(=O)c1ccc(F)cc1)OCCCC[C@H](C)O2	x	-59	-11
C[C@H]1CN([C@@H](C)CO)C(=O)c2cccc(NC(=O)c3ccncc3)c2O[C@H]1CN(C)Cc1ccc(C(=O)Nc2ccccc2N)cc1	-46	x	4
Cc1noc(C)c1S(=O)(=O)N(C)C[C@H]1OCCCC[C@@H](C)Oc2ccc(NC(=O)Nc3ccc(C(F)(F)F)cc3)cc2C(=O)N([C@@H](C)CO)C[C@H]1C	-71	97*	-1
COc1ccc2c3c(n(C)c2c1)[C@@H](CO)N(S(=O)(=O)c1ccc(C)cc1)CC31CCN(S(=O)(=O)c2ccc(C)cc2)CC1	-85*	x	2
C[C@@H]1CN([C@@H](C)CO)S(=O)(=O)c2ccc(C#CCN(C)C)cc2O[C@@H]1CN(C)Cc1ccncc1	8	48	1
